Among the data in the supplement of paper PMC4840960 are myelination values, retold here.

Values without a mark were called inactive.

The experiment concerns E18 rat cortical neuron-glia co-culture. The experiment can be described thus: myelination (MBP fiber length per Olig2+ nucleus), % of 1 µM DAPT response (DMSO = 0) (% of DAPT); higher = more myelination, active = 50 or more. To be noted: 5 µM; treatment time: 8 days (DIV5-DIV13). An outline of the steps: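 Four 10X fields in each of duplicate wells were analysed after cultures were fixed in 4 % paraformaldehyde and immunostained for MBP and Olig2, with DAPI as the nuclear counterstain. The cultures were papain-dissociated primary E18 rat cortical co-cultures at 20,000 cells/well on poly-d-lysine/laminin 96-well plates, dosed with library compounds at 1 or 5 µM in myelination medium from DIV5 to DIV13. The myelination readout was continuous straight MBP fiber length per Olig2+ nucleus, with 0.1 % DMSO set to 0 and a 1 µM positive control set to 100.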
For the compound `C[C@@H](O)[C@H]1C(=O)N2C(C(=O)O)=C(S[C@@H]3CN[C@H](C(=O)N(C)C)C3)[C@H](C)[C@H]12` [Meropenem], the myelination was -19.5. `CC1(C)S[C@@H]2[C@H](/N=C/N3CCCCCC3)C(=O)N2[C@H]1C(=O)O` [Amdinocillin]: the myelination is -5.42. Take `COc1ccc(Cl)cc1C(=O)NCCc1ccc(S(=O)(=O)NC(=O)NC2CCCCC2)cc1` [Glyburide]: the myelination is -10.7.

In the case of `COC(=O)[C@H](c1ccccc1Cl)N1CCc2sccc2C1` [Clopidogrel], the myelination is -2.98. Turning to `CC(=O)N1CCN(c2ccc(OCC3COC(Cn4ccnc4)(c4ccc(Cl)cc4Cl)O3)cc2)CC1` (stereo unspecified) [Ketoconazole], the myelination is -46.2. Consider `CCOc1cc(N)c(Cl)cc1C(=O)NCC1CN(Cc2ccc(F)cc2)CCO1` (stereo unspecified) [Mosapride], for which the myelination was -56.5. With `CC[C@H]1OC(=O)[C@H](C)[C@@H](O[C@H]2C[C@@](C)(OC)[C@@H](O)[C@H](C)O2)[C@H](C)[C@@H](O[C@@H]2O[C@H](C)C[C@H](N(C)C)[C@H]2O)[C@](C)(O)C[C@@H](C)CN(C)[C@H](C)[C@@H](O)[C@]1(C)O` [Azithromycin], the myelination was -11.8. Take `C[C@@H]1O[C@@H](OC[C@H]2O[C@@H](Oc3c(-c4ccc(O)c(O)c4)oc4cc(O)cc(O)c4c3=O)[C@H](O)[C@@H](O)[C@@H]2O)[C@H](O)[C@H](O)[C@H]1O` [Rutin]: the myelination was -4.44. In the case of `CN(C)CCCC1(c2ccc(F)cc2)OCc2cc(C#N)ccc21` (stereo unspecified) [Citalopram], the myelination was -19. Then `C#C[C@]1(O)CC[C@H]2[C@@H]3CCC4=Cc5oncc5C[C@]4(C)[C@H]3CC[C@@]21C` [Danazol], with -24.3; and `Cc1cc(NS(=O)(=O)c2ccc(N)cc2)no1` [Sulfamethoxazole], with -5.03; and `c1ccc2c(CC3=NCCN3)cccc2c1` [Naphazoline], with 14.

On to `CCOC(=O)[C@H](CCc1ccccc1)N[C@@H](C)C(=O)N1CCC[C@H]1C(=O)O` [Enalapril], for which the myelination was -27.5. For the compound `N[C@@H](C(=O)N[C@@H]1C(=O)N2C(C(=O)O)=C(CSc3c[nH]nn3)CS[C@H]12)c1ccc(O)cc1` [Cefatrizine], the myelination is -4.37.

Regarding `CN1CC(=O)N2[C@H](c3ccc4c(c3)OCO4)c3[nH]c4ccccc4c3C[C@@H]2C1=O` [Tadalafil], the myelination is -34.9. As for `Nc1nc2c(ncn2COC(CO)CO)c(=O)[nH]1` [Ganciclovir], the figure is 7.82; as for `OC(c1cc(C(F)(F)F)nc2c(C(F)(F)F)cccc12)C1CCCCN1` (stereo unspecified) [Mefloquine], -31.7.

As to `C[C@H](CCC(=O)O)[C@H]1CC[C@H]2[C@@H]3C(=O)C[C@@H]4CC(=O)CC[C@]4(C)[C@H]3CC(=O)[C@]12C` [Dehydrocholic Acid], the myelination was -14.2. In the case of `O=C1NC(=O)C(c2ccccc2)(c2ccccc2)N1` [Phenytoin], the myelination was -20.9. Then `COc1cc2nc(N3CCN(C(=O)C4CCCO4)CC3)nc(N)c2cc1OC` (stereo unspecified) [Terazosin], with 2.09; and `CN(C)CCCN1c2ccccc2Sc2ccc(Cl)cc21` [Chlorpromazine], with -2.13. As for `CCOC(=O)[C@H](CCc1ccccc1)N[C@H]1CCc2ccccc2N(CC(=O)O)C1=O` [Benazepril], the myelination is -6.97. `CNCCC=C1c2ccccc2CCc2ccccc21` [Nortriptyline]: the myelination was 54.7 (active). As for `COc1cc(NC(C)CCCN)c2ncccc2c1` (stereo unspecified) [Primaquine], the figure is 11.1. As to `OC(Cn1cncn1)(Cn1cncn1)c1ccc(F)cc1F` [Fluconazole], the myelination was -19.9. Turning to `CC1(C)S[C@@H]2[C@H](NC(=O)Cc3ccccc3)C(=O)N2[C@H]1C(=O)O` [Penicillin G], the myelination is 4.95.
